# Inconclusive results are not listed. Activity calls are given as the source filed them. Rule for the calls: active = hit-call score of the fitted dose curve at least 0.9, where 1 is the maximum; inconclusive = response in the unintended direction; inactive = score below 0.9.
# What was measured:
# [1] = target: Voltage-dependent N-type calcium channel subunit alpha-1B (Rattus norvegicus) (UniProt Q02294); experiment: NVS_IC_rCaChN: NovaScreen (NVS) Ion Channel Assay for rat Calcium Channel, Type N (CaChN) (AID 2283317)
# [2] = target: rat Opioid Receptor, Non-selective Binding, Oprm1 (gene 25601) (UniProt P33535); experiment: NVS_GPCR_rOpiate_NonSelective: NovaScreen (NVS) G Protein-Coupled Receptor Assay for rat Opioid Receptor, Non-selective Binding (AID 2283318)
# How it was run: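 Rat forebrain membranes, cell-free radioligand binding with filter-based scintillation counting, read 1.5 h after dosing. Primary screen in duplicate at 25 uM; actives retested in concentration series. Loss of signal versus DMSO baseline scored.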
# [3] = target: rat Gamma-Aminobutyric Acid Type B Receptor (GABBR), Gabbr1 (gene 81657) (UniProt Q9Z0U4); experiment: NVS_GPCR_rGABBR: NovaScreen (NVS) G Protein-Coupled Receptor Assay for rat Gamma-Aminobutyric Acid Type B Receptor (GABBR) (AID 2283301)
# How it was run: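 Radioligand displacement on rat cortical membranes, 1 h, filter-based scintillation counting. Primary screen at 25 uM in duplicate; compounds passing threshold re-tested in concentration-response up to 50 uM; loss of binding fitted against DMSO.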
# [4] = target: rat Adrenergic Receptor, Alpha 2 (Adra2), Non-selective Binding, Adra2a (gene 25083) (UniProt P22909); experiment: NVS_GPCR_rAdra2_NonSelective: NovaScreen (NVS) G Protein-Coupled Receptor Assay for rat Adrenergic Receptor, Alpha 2 (Adra2), Non-selective Binding (AID 2283299)
# How it was run: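 Rat cortical membranes, radioligand competitive displacement read by filter-based scintillation counting 1.25 hours after dosing. Primary screen in duplicate at 25 uM; actives followed up in concentration series.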
# Adra2b (gene 24174) = Adra2b (gene 24174) (UniProt P19328); experiment: NVS_GPCR_rmAdra2B: NovaScreen (NVS) G Protein-Coupled Receptor Assay for hybird cells Adrenergic, Alpha 2B Receptor (Adra2B) (AID 2283306)
# How it was run: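 Radioligand filter-binding assay on membrane proteins from neuroglioma/blastoma hybrid cells (rodent), 1 h after dosing; scintillation counting, loss of signal vs DMSO. Primary screen in duplicate at 25 uM, actives then run in concentration series.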
# [5] = target: rat Histamine Receptor (H3), Hrh3 (gene 85268) (UniProt Q9QYN8); experiment: NVS_GPCR_rH3: NovaScreen (NVS) G Protein-Coupled Receptor Assay for rat Histamine Receptor (H3) (AID 2283303)
# How it was run: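 Rat forebrain membranes incubated 1 h with compound; radioligand displacement measured by filter-based scintillation counting. Single-concentration duplicates at 25 µM, then concentration-response up to 50 µM, relative to DMSO.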
# [6] = target: Metabotropic glutamate receptor 1 (Rattus norvegicus) (UniProt P23385); experiment: NVS_GPCR_rmMGluR1: NovaScreen (NVS) G Protein-Coupled Receptor Assay for rat Glutamate Metabotropic Receptor 1 (MGluR1) (AID 2283305)
# How it was run: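 Rat cerebellum membrane preparation, radioligand displacement binding read by filter-based scintillation counting 1 hour after dosing. Initial duplicate single-point screen at 25 uM, then concentration-response up to 50 uM; loss of signal versus DMSO baseline scored.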
# [7] = target: rat Glutamate Metabotropic Receptor 5 (MGluR5), Grm5 (gene 24418) (UniProt P31424); experiment: NVS_GPCR_rmMGluR5: NovaScreen (NVS) G Protein-Coupled Receptor Assay for rat Glutamate Metabotropic Receptor 5 (MGluR5) (AID 2283307)
# How it was run: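 Rat whole-brain membrane preparation; filter-based radioligand binding read by scintillation counting, 1.5 h after dosing. Single-point screen at 25 uM in duplicate; hits over threshold (e.g. 30% inhibition) retested in concentration-response up to 50 uM; loss of signal vs DMSO.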
# [8] = target: rat Neurokinin-3 Receptor (NK3), Tacr3 (gene 24808) (UniProt P16177); experiment: NVS_GPCR_rNK3: NovaScreen (NVS) G Protein-Coupled Receptor Assay for rat Neurokinin-3 Receptor (NK3) (AID 2283310)
# How it was run: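 Rat cortical membranes; radioligand binding with filtration and scintillation counting, 2 h after dosing. Primary screen in duplicate at 25 uM, then concentration-response up to 50 uM; loss of binding signal relative to DMSO.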
# [9] = target: rat Opioid Receptor, Non-selective Sodium (Na+) Binding, Oprm1 (gene 25601) (UniProt P33535); experiment: NVS_GPCR_rOpiate_NonSelectiveNa: NovaScreen (NVS) G Protein-Coupled Receptor Assay for rat Opioid Receptor, Non-selective Sodium (Na+) Binding (AID 2283311)
# How it was run: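 Rat forebrain membranes, radioligand displacement with filter scintillation counting, 1.5 h incubation. Screened in duplicate at 25 µM; hits then run in concentration-response up to 50 µM; loss of binding fitted versus DMSO.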
# [10] = target: rat Somatostatin Receptor (SST), Sstr1 (gene 25033) (UniProt P28646); experiment: NVS_GPCR_rSST: NovaScreen (NVS) G Protein-Coupled Receptor Assay for rat Somatostatin Receptor (SST) (AID 2283314)
# How it was run: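 Rat forebrain membranes; radioligand displacement read by filter-based scintillation counting 1 h after dosing. Primary screen in duplicate at 25 uM. Actives (e.g., 30% inhibition) were rerun as concentration-response to 50 uM max and fitted against DMSO.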
# [11] = NVS_IC_rCaDHPRCh_L: NovaScreen (NVS) Ion Channel Assay for rat Calcium Channel, Type L, Dihydropyridine Site (CaDHPRCh_L) (AID 2283320)
# How it was run: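 Radioligand binding to dihydropyridine site on rat cortical membranes, filter-based scintillation counting, 1 h after dosing. Screened in duplicate at 25 uM; actives rerun in concentration-response up to 50 uM. Loss of signal versus DMSO baseline.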
# [12] = target: rat Neonicotinoid receptor (NNR), Chrna7 (gene 25302) (UniProt Q05941); experiment: NVS_LGIC_rNNR_BungSens: NovaScreen (NVS) Ligand-Gated Ion Channel Assay for rat Neonicotinoid receptor (NNR) (AID 2283315)
# How it was run: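 Radioligand displacement binding on rat cortical membranes, 2.5 h incubation, filtration and scintillation counting. Loss of specific binding fitted relative to DMSO.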
# [13] = target: rat Neurokinin-1 Receptor (NK1), Tacr1 (gene 24807) (UniProt P14600); experiment: NVS_GPCR_rNK1: NovaScreen (NVS) G Protein-Coupled Receptor Assay for rat Neurokinin-1 Receptor (NK1) (AID 2283309)
# How it was run: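 Rat submaxillary gland membranes; radioligand displacement read by filter-based scintillation counting after 1 h. Primary screen in duplicate at 25 uM; actives retested in concentration series; loss of binding fitted versus DMSO.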
# [14] = target: human Neonicotinoid receptor (NNR), CHRNA2 (gene 1135) (UniProt Q15822); experiment: NVS_LGIC_hNNR_NBungSens: NovaScreen (NVS) Ligand-Gated Ion Channel Assay for human Neonicotinoid receptor (NNR) (AID 2283313)
# How it was run: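 Radioligand displacement on human neuroblastoma membranes, 2 h, filter-based scintillation counting. Primary screen in duplicate at 25 uM; chemicals passing threshold (e.g. 30% inhibition) run singleton concentration-response to 50 uM; loss of binding fitted versus DMSO.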
# [15] = target: rat Adrenergic Receptor, Beta (Adrb), Non-selective Binding, Adrb1 (gene 24925) (UniProt P18090); experiment: NVS_GPCR_rAdrb_NonSelective: NovaScreen (NVS) G Protein-Coupled Receptor Assay for rat Adrenergic Receptor, Beta (Adrb), Non-selective Binding (AID 2283298)
# How it was run: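 Non-selective beta-adrenergic radioligand binding in rat cortical membranes, 1 h incubation, filter-based scintillation read-out. Primary screen 25 uM in duplicate; hits retested in concentration-response up to 50 uM, DMSO baseline.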
# [16] = target: rat Corticotropin Releasing Factor Receptor (CRF), Crhr1 (gene 58959) (UniProt P35353); experiment: NVS_GPCR_rCRF: NovaScreen (NVS) G Protein-Coupled Receptor Assay for rat Corticotropin Releasing Factor Receptor (CRF) (AID 2283300)
# How it was run: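 Rat cortical membranes used as receptor source in a radioligand competitive displacement binding assay; scintillation read 2 h after dosing. Primary screen run in duplicate at 25 uM; loss of signal versus DMSO baseline indicates binding.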
# [17] = target: rat Neurotensin Receptor (NTS), Ntsr1 (gene 366274) (UniProt P20789); experiment: NVS_GPCR_rNTS: NovaScreen (NVS) G Protein-Coupled Receptor Assay for rat Neurotensin Receptor (NTS) (AID 2283308)
# How it was run: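 Rat forebrain membranes; radioligand binding with competitive displacement, read by filter-based scintillation counting 1 h after dosing. Primary screen in duplicate at 25 uM; actives (e.g., 30% inhibition) rerun in concentration-response up to 50 uM, loss-of-signal versus DMSO.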
# NCBI gene 24521 = experiment: NVS_IC_rKATPCh: NovaScreen (NVS) Ion Channel Assay for rat Potassium Channel, ATP-Sensitive (KATPCh) (AID 2283319)
# How it was run: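 Rat cortical membranes; radioligand binding at ATP-sensitive K channel site, filter-based scintillation counting 2 h after dosing. Single-point duplicate screen at 25 uM, hits rerun in concentration-response up to 50 uM; loss of signal versus DMSO.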
# [18] = target: rat Vasopressin 1 Receptor (V1), Avpr1a (gene 25107) (UniProt P30560); experiment: NVS_GPCR_rV1: NovaScreen (NVS) G Protein-Coupled Receptor Assay for rat Vasopressin 1 Receptor (V1) (AID 2283316)
# How it was run: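 Radioligand binding on rat liver membranes, 1.5 h incubation, filter-based scintillation counting. Single 25 uM screen in duplicate; chemicals meeting threshold (e.g. 30% inhibition) run in concentration-response up to 50 uM.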
# rat Adrenergic Receptor, Alpha 2 (Adra2), Non-selective Binding, Adra2a (gene 25083), sequence (P22909 whole entry, looked up): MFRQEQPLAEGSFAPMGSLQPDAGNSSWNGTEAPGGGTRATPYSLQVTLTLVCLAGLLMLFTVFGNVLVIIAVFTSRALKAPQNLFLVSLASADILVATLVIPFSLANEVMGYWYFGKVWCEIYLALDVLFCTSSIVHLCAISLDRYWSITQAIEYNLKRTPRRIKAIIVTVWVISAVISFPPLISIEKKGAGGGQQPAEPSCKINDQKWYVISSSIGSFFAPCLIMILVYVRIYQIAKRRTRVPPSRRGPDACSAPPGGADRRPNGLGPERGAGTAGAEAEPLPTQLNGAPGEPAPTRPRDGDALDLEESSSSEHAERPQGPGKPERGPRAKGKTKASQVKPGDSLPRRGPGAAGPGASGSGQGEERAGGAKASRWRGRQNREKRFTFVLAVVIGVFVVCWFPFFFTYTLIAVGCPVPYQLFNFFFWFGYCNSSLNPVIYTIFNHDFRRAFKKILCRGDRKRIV
# rat Opioid Receptor, Non-selective Binding, Oprm1 (gene 25601), sequence (P33535 whole entry, looked up): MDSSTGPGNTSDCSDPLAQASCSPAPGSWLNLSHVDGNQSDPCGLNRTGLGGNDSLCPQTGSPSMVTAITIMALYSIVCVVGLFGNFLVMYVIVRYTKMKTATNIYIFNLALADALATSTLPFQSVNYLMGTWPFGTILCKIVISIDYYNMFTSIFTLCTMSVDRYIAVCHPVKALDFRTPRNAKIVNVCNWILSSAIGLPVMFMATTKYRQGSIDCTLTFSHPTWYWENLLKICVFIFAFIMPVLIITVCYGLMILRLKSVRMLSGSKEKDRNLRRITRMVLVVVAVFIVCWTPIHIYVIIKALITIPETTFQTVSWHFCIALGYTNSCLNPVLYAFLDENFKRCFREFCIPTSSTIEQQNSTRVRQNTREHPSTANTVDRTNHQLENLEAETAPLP
# Adra2b (gene 24174), sequence (P19328 whole entry, looked up): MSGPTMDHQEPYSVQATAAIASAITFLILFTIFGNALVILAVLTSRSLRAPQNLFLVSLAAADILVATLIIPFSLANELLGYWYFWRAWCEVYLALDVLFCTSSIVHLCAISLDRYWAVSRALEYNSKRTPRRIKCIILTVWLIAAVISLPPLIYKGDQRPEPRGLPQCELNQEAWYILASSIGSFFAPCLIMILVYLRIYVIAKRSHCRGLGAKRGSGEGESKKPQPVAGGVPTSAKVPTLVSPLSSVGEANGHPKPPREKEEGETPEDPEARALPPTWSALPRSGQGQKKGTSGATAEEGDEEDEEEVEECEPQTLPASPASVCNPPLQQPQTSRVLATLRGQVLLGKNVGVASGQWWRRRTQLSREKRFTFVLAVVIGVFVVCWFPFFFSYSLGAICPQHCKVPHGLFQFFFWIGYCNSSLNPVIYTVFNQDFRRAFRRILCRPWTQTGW
# rat Neonicotinoid receptor (NNR), Chrna7 (gene 25302), sequence (Q05941 whole entry, looked up): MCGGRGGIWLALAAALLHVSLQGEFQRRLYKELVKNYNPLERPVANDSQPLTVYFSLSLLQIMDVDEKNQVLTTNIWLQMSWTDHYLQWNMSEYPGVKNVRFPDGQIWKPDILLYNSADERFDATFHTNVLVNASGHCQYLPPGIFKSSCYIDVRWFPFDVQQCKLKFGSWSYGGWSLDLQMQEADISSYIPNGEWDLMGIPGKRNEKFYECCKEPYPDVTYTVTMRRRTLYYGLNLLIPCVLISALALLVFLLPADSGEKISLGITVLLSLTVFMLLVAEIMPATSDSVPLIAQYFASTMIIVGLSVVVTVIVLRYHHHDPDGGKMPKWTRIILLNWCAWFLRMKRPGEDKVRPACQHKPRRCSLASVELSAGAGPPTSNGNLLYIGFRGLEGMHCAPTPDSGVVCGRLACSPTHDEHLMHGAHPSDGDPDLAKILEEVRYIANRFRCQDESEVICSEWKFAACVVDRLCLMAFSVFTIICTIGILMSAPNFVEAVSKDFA
# rat Somatostatin Receptor (SST), Sstr1 (gene 25033), sequence (P28646 whole entry, looked up): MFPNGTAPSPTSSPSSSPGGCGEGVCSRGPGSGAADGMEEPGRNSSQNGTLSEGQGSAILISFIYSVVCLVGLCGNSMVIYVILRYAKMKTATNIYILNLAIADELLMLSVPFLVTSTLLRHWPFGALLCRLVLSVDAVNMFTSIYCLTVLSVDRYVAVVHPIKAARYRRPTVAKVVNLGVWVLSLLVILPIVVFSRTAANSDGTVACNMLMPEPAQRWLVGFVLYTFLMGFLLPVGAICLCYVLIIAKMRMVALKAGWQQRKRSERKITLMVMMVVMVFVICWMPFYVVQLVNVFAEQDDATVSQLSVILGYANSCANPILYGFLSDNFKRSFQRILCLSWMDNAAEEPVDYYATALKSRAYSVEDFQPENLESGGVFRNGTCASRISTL
# rat Neurokinin-3 Receptor (NK3), Tacr3 (gene 24808), sequence (P16177 whole entry, looked up): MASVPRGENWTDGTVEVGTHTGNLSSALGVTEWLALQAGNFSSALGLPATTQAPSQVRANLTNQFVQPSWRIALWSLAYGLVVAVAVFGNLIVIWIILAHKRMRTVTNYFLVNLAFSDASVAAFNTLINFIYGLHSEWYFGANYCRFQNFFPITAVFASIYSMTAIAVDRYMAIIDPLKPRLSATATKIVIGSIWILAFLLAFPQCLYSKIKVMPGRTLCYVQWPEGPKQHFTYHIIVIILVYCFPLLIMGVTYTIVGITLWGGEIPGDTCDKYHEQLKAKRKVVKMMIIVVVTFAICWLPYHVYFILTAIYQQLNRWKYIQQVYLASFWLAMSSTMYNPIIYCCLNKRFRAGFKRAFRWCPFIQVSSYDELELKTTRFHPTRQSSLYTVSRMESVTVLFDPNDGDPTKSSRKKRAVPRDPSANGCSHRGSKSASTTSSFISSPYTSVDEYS
# rat Vasopressin 1 Receptor (V1), Avpr1a (gene 25107), sequence (P30560 whole entry, looked up): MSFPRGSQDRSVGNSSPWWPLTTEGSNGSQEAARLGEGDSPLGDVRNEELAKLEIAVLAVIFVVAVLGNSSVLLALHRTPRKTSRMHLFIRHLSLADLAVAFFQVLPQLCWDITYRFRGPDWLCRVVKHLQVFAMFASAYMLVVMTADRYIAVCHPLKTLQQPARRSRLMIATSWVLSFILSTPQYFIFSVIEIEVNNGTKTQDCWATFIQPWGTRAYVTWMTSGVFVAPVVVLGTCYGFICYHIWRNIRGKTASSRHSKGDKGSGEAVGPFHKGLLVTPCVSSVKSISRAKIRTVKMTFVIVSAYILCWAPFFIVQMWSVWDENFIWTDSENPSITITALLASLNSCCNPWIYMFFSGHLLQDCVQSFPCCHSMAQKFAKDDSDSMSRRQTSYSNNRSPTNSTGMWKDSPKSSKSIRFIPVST
# rat Glutamate Metabotropic Receptor 5 (MGluR5), Grm5 (gene 24418), sequence (P31424 whole entry, looked up): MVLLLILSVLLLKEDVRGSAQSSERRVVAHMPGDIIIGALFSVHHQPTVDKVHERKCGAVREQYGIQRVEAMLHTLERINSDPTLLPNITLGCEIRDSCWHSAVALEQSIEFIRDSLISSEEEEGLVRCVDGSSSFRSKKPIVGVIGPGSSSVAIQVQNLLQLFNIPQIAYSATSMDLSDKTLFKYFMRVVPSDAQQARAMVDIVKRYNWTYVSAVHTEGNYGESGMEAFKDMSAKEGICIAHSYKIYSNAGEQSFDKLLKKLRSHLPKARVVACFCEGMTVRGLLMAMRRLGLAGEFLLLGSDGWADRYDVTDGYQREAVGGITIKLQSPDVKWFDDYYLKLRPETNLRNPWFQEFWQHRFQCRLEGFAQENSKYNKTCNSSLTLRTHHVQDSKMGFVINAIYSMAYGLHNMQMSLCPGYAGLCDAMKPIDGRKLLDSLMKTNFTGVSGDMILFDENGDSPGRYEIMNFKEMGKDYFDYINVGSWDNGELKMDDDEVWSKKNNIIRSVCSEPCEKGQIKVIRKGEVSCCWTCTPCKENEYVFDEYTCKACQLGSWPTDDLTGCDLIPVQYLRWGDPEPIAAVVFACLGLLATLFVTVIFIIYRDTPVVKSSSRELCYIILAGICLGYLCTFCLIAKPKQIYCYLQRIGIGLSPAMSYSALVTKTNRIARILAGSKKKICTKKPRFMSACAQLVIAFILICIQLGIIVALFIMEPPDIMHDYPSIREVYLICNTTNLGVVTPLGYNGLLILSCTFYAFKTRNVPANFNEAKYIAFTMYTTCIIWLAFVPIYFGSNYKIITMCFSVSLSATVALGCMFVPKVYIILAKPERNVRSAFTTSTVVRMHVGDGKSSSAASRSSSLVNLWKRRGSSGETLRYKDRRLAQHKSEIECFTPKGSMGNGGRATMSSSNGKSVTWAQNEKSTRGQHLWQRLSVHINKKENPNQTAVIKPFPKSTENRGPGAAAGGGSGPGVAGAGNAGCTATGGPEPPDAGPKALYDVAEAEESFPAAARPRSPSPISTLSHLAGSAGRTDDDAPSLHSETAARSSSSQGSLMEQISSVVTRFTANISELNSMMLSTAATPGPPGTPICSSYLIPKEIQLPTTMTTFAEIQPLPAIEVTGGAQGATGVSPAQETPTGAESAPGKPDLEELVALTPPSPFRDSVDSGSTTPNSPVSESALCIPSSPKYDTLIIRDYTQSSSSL
# rat Opioid Receptor, Non-selective Sodium (Na+) Binding, Oprm1 (gene 25601), sequence (P33535 whole entry, looked up): as the sequence (P33535 whole entry, looked up) above
# rat Histamine Receptor (H3), Hrh3 (gene 85268), sequence (Q9QYN8 whole entry, looked up): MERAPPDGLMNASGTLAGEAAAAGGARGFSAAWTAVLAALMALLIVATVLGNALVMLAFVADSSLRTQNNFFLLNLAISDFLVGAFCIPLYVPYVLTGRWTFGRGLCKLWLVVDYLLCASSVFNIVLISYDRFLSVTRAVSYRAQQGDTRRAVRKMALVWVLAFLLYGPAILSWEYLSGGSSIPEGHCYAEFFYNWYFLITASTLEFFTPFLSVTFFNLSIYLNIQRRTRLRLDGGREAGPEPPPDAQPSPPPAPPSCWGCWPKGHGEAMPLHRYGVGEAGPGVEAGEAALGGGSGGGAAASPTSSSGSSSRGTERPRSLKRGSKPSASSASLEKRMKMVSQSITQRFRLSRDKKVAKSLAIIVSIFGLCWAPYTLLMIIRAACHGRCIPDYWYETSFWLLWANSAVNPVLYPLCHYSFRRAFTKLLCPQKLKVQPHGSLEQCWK
smiles,measurement,setting,value
O=c1[nH]c(=O)[nH]c(=O)[nH]1,outcome,[1],inactive
same,outcome,[2],inactive
O=C1C2(Cl)C3(Cl)C4(Cl)C(Cl)(Cl)C5(Cl)C3(Cl)C1(Cl)C5(Cl)C24Cl (stereo not given),outcome,[3],inactive
CCC(=O)C(CC(C)N(C)C)(c1ccccc1)c1ccccc1 (stereo not given),AC50,[4],12 µM (active)
same,AC50,Adra2b (gene 24174),6.79 µM (active)
CC(=O)[O][Hg][c]1ccccc1,AC50,[4],3.96 µM (active)
same,AC50,[3],38.5 µM (active)
same,AC50,[5],40.2 µM (active)
same,AC50,[6],10.8 µM (active)
same,AC50,Adra2b (gene 24174),11.9 µM (active)
same,outcome,[7],inactive
same,AC50,[8],16.8 µM (active)
same,AC50,[9],30 µM (active)
same,AC50,[10],5.92 µM (active)
same,AC50,[2],31.9 µM (active)
same,AC50,[11],40.5 µM (active)
COc1cc2c(cc1OC)[C@@]13CCN4CC5=CCO[C@H]6CC(=O)N2[C@H]1[C@H]6[C@H]5C[C@H]43,AC50,[12],25 µM (active)
CCN1CCC2(CC1)COc1cc3c(cc12)N(C(=O)c1ccc(-c2ccc(-c4nnc(C)o4)cc2C)cc1)CC3,AC50,[4],18.6 µM (active)
same,AC50,Adra2b (gene 24174),10.1 µM (active)
same,AC50,[13],10.7 µM (active)
same,AC50,[14],5.41 µM (active)
same,AC50,[12],21.2 µM (active)
same,outcome,[2],inactive
same,AC50,[11],4.93 µM (active)
C[C@@H]1C[C@@H]([C@H](O)CC2CC(=O)NC(=O)C2)C(=O)[C@@H](C)C1,outcome,[13],inactive
same,outcome,[12],inactive
C=C(C)C(=O)[O][Sn]([CH2]CCC)([CH2]CCC)[CH2]CCC,AC50,[15],20.5 µM (active)
same,AC50,[4],3.25 µM (active)
same,outcome,[16],inactive
same,AC50,[5],25 µM (active)
same,AC50,[6],4.13 µM (active)
same,AC50,Adra2b (gene 24174),3.08 µM (active)
same,AC50,[7],18.1 µM (active)
same,outcome,[17],inactive
same,AC50,[8],1.4 µM (active)
same,AC50,[9],8.6 µM (active)
same,AC50,[10],12.8 µM (active)
same,AC50,[2],4.13 µM (active)
same,outcome,NCBI gene 24521,inactive
same,AC50,[11],12.3 µM (active)
O=C(O)C(F)(F)C(F)(F)C(F)(F)C(F)(F)C(F)(F)C(F)(F)F,AC50,[18],39.2 µM (active)
Cc1ccccc1N,AC50,[10],10.8 µM (active)
COc1cc(-c2ccc(N)c(OC)c2)ccc1N,AC50,Adra2b (gene 24174),15.5 µM (active)
Oc1cccc2cccnc12,outcome,[11],inactive
O=C(O)C(Cl)(Cl)Cl,AC50,[18],1.6 µM (active)
